Measurements taken from the OligoGym collection.

target: TIMM44; assay: pooled miR-30 sensor sort-seq; sequence = guide strand; settings: shRNA
Further: reference of the scale not given here.

Q: Which sensor-assay potency score (higher = more potent) does the source give for TAGCTTCATAGCACCAGTCTTT here?
A: -0.701

Q: Which sensor-assay potency score (higher = more potent) does the source give for TTCTTGTTTGACATTATCTAGC here?
A: -0.514

Q: Which sensor-assay potency score (higher = more potent) does the source give for TTCCGTAGCACCTCGCTCGTCC here?
A: 1.18

Q: TTTACTGACTTCGTGAAGGCTC was tested. Which sensor-assay potency score (higher = more potent) did it give?
A: 0.133

Q: Which sensor-assay potency score (higher = more potent) does the source give for TTCTCTTCCGGAGTCGCTGGGG here?
A: -0.531

target: TIMM50; assay: as above; settings: shRNA

Q: How did the sensor-assay potency score (higher = more potent) turn out when TTTGCTTCTGACTAGTCTCCTG was run?
A: -0.00854

Q: Which sensor-assay potency score (higher = more potent) does the source give for TGAAATATCCTTTACATGGTGT here?
A: 0.0469

Q: How did the sensor-assay potency score (higher = more potent) turn out when TGATCATCTGTCTATAATCTTT was run?
A: -1.49

Q: How did the sensor-assay potency score (higher = more potent) turn out when TTGCTTCTGACTAGTCTCCTGG was run?
A: -0.18

Q: With TAGACGACGCTCACAGTCCCAC as the sequence, how does the sensor-assay potency score (higher = more potent) read?
A: -0.936

Q: With ATTCAGACATGAAATATCCTTT as the sequence, how does the sensor-assay potency score (higher = more potent) read?
A: 0.389

Q: Which sensor-assay potency score (higher = more potent) does the source give for TTCTGCTTGTTGGACTTGGAGA here?
A: -1.03

Q: With TATCAATGAGTGGAAACGCAGT as the sequence, how does the sensor-assay potency score (higher = more potent) read?
A: -1.04

Q: For TACATGGTGTCCATCCATGTAT, which sensor-assay potency score (higher = more potent) is on record?
A: -1

Q: For TTGAAATATTTGTATGTCCGGC, which sensor-assay potency score (higher = more potent) is on record?
A: -0.0672

Q: How did the sensor-assay potency score (higher = more potent) turn out when TGTCCATCCATGTATCTTGTGG was run?
A: -0.521

target: TJP3; assay: as above; settings: shRNA

Q: TTCATCTGCACGTCCTGCCGTG was tested. Which sensor-assay potency score (higher = more potent) did it give?
A: -0.0273

Q: How did the sensor-assay potency score (higher = more potent) turn out when TACAACCATGGATCCACCGGGC was run?
A: -0.563

Q: With TTCTGGAATCTACTGAACTTTC as the sequence, how does the sensor-assay potency score (higher = more potent) read?
A: -1.4

Q: With TTGAGCTCCTGGTACCAGGTGT as the sequence, how does the sensor-assay potency score (higher = more potent) read?
A: 0.444

Q: TCTAGTTTGATGATCTTGGAGG was tested. Which sensor-assay potency score (higher = more potent) did it give?
A: -0.916

Q: How did the sensor-assay potency score (higher = more potent) turn out when TTGACGCCAAACTCTTCGCTGT was run?
A: -0.592

Q: How did the sensor-assay potency score (higher = more potent) turn out when TAGAATGAGATCTCCTTCCTGC was run?
A: 0.597

Q: For ATAGGTTCGCATGCTGTCCTGT, which sensor-assay potency score (higher = more potent) is on record?
A: -0.0267

Q: How did the sensor-assay potency score (higher = more potent) turn out when ATCGTCTTCATCCGAGTCCTGG was run?
A: -0.452

Q: For TCGTAGTCGCTGTTAACGCGGC, which sensor-assay potency score (higher = more potent) is on record?
A: -0.824

Q: For TTCAGTGACAGGTTCTGGCTAG, which sensor-assay potency score (higher = more potent) is on record?
A: 0.155

Q: For TACCACGTCAGATACAACCATG, which sensor-assay potency score (higher = more potent) is on record?
A: -1.34

target: TKT; assay: as above; settings: shRNA

Q: How did the sensor-assay potency score (higher = more potent) turn out when TTTTTGCTCTGGATCTGGCTGT was run?
A: 0.312

Q: TTCTGGTAGATGTCCATCTGGT was tested. Which sensor-assay potency score (higher = more potent) did it give?
A: -0.51

Q: How did the sensor-assay potency score (higher = more potent) turn out when TTGTCCAGCTTATAGATGCTGG was run?
A: -1.07

Q: With TTGTCCCCAACTTTGTAGCTGG as the sequence, how does the sensor-assay potency score (higher = more potent) read?
A: -0.755

Q: How did the sensor-assay potency score (higher = more potent) turn out when TAAAAGACAGTTGATGTGGGGA was run?
A: 0.52

Q: With TTGAAGATCTCCGAGAAGGTGG as the sequence, how does the sensor-assay potency score (higher = more potent) read?
A: 0.421

Q: How did the sensor-assay potency score (higher = more potent) turn out when TTGCTCTTCAGGACCACCTTGG was run?
A: -0.197

Q: How did the sensor-assay potency score (higher = more potent) turn out when TAGATGATGGCATTTTCTGGGC was run?
A: -0.904

Q: For TTTCTTTCTTCAGCAGTTCGGC, which sensor-assay potency score (higher = more potent) is on record?
A: -0.762

Q: For TTGTCGAAGTATTTGCCGGTGT, which sensor-assay potency score (higher = more potent) is on record?
A: -0.129

Q: For TCCTTTTTGAAGATCTCCGAGA, which sensor-assay potency score (higher = more potent) is on record?
A: -0.964

Q: Which sensor-assay potency score (higher = more potent) does the source give for TTGATGTGGGGACTGACCGAAA here?
A: -0.805
